Drawing on PubChem BioAssay (NCATS), this text covers max response, outcome and Potency for eight molecules.

Experiment [1] deals with CRL-7250. In words: Cytotoxic Profiling of Annotated Libraries Using Quantitative High-Throughput Screening (AID 1296008). For max response: % is set by controls: 0 for no effect and ±100 for the full control effect. The following applies: Five cell lines viability, CellTiter-Glo ATP luminescence, 48-72 h; max response: active compounds read low. The method in brief: (§1)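 Cytotoxicity was measured as CellTiter-Glo ATP luminescence, read after 10 min at room temperature. Compound treatment of the cells lasted 48 or 72 hr at 37 degrees Celsius in a qHTS format.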
On the technique in general: Cellular ATP, detected with luciferase, serves as a proxy for viable cell number.

The subject of experiment [2] is HaCat. Described as above. The conditions noted are these: Five cell lines viability, CellTiter-Glo ATP luminescence, 48-72 h; max response: active compounds read low. Put shortly:
as §1

The test system of experiment [3] is KB-3-1. The description is as above. The following applies: Five cell lines viability, CellTiter-Glo ATP luminescence, 48-72 h; max response: active compounds read low. The method in brief: as §1
The test system of experiment [4] is NIH3T3. Described as above. The conditions noted are these: Five cell lines viability, CellTiter-Glo ATP luminescence, 48-72 h; max response: active compounds read low. Put shortly: as §1
The subject of experiment [5] is HACAT. In words: qHTS assay to identify novel small-molecules to repurpose for Merkel cell carcinoma treatment (AID 1296009). The conditions noted are these: MCC and control cell lines, CellTiter-Glo viability, 72 h; at 44.8 µM (top of the series) unless noted. The method in brief: (§2)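 Cell viability measured by CellTiter-Glo following 72 hr compound treatment at 37 degree celsius, with NPC and MIPE libraries tested in 8- and 11-point concentration series.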
On the technique in general: In qHTS, concentration-response curves come from the screen itself.

Experiment [6] has as its system HEK293T. Described as above. The following applies: MCC and control cell lines, CellTiter-Glo viability, 72 h; at 44.8 µM (top of the series) unless noted. The method in brief:
as §2

The subject of experiment [7] is MCC-13. The description is as above. The conditions noted are these: MCC and control cell lines, CellTiter-Glo viability, 72 h; series mostly up to 46 µM. The method in brief:
as §2

Experiment [8] concerns HEK293. The experiment is described as follows: Cytotoxic Profiling of Annotated Libraries Using Quantitative High-Throughput Screening (AID 1296008). For max response: % is set by controls: 0 for no effect and ±100 for the full control effect. The conditions noted are these: Five cell lines viability, CellTiter-Glo ATP luminescence, 48-72 h; max response: active compounds read low. The method in brief:
as §1

Experiment [9] has as its system P93_24. In words: qHTS profiling for inhibitors of Plasmodium falciparum proliferation (AID 504749). The conditions noted are these: P. falciparum in erythrocytes, SYBR Green DNA, 72 h; series mostly up to 28.7 µM. The method in brief:
(§3)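 In a 72 h erythrocytic culture (37 C, humidified, 5% CO2) at 2.5% hematocrit and 0.3% starting parasitemia, compounds were tested; SYBR Green I in detergent lysis buffer stained parasite DNA overnight.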

For experiment [10], the system named is P94_40. The description is as above. The conditions noted are these: P. falciparum in erythrocytes, SYBR Green DNA, 72 h; series mostly up to 28.7 µM. The method in brief: as §3
For experiment [11], the system named is PAD. Described as above. The conditions noted are these: P. falciparum in erythrocytes, SYBR Green DNA, 72 h; series mostly up to 28.7 µM. The method in brief:
as §3

In experiment [12] the test system is PC15. Described as above. The following applies: P. falciparum in erythrocytes, SYBR Green DNA, 72 h; series mostly up to 28.7 µM. The method in brief: as §3
Experiment [13] concerns PC26. Described as above. The following applies: P. falciparum in erythrocytes, SYBR Green DNA, 72 h; series mostly up to 28.7 µM. Put shortly: as §3
Experiment [14] has as its system PC49. The experiment is described as above. The conditions noted are these: P. falciparum in erythrocytes, SYBR Green DNA, 72 h; series mostly up to 28.7 µM. The method in brief:
as §3

The subject of experiment [15] is SC27B. Described as above. The following applies: P. falciparum in erythrocytes, SYBR Green DNA, 72 h; series mostly up to 28.7 µM. Put shortly:
as §3

Experiment [16] has as its system TAB109. Described as above. The conditions noted are these: P. falciparum in erythrocytes, SYBR Green DNA, 72 h; series mostly up to 28.7 µM. The method in brief: as §3
The subject of experiment [17] is TAB113. The description is as above. The conditions noted are these: P. falciparum in erythrocytes, SYBR Green DNA, 72 h; series mostly up to 28.7 µM. The method in brief:
as §3

Experiment [18] concerns TAB165. Described as above. The conditions noted are these: P. falciparum in erythrocytes, SYBR Green DNA, 72 h; series mostly up to 28.7 µM. Put shortly: as §3
For experiment [19], the system named is W2. Described as above. The following applies: P. falciparum in erythrocytes, SYBR Green DNA, 72 h; series mostly up to 28.7 µM. Put shortly: as §3
The test system of experiment [20] is CRL-7250. The experiment is described as follows: qHTS assay to identify novel small-molecules to repurpose for Merkel cell carcinoma treatment (AID 1296009). The conditions noted are these: MCC and control cell lines, CellTiter-Glo viability, 72 h; at 44.8 µM (top of the series) unless noted. The method in brief:
as §2

Several values for one entry are separate records, joined by “and”; a condition that tells them apart may be missing. Identical values can stand only once. Inconclusive results are not listed. Unmarked numbers belong to inactive results. Activity calls are given as the source filed them. Calls come from the whole dose curve; as a rule, active = well fitted inhibition curve with a large enough effect; inconclusive = small, poorly fitted or top-dose-only effect; inactive = flat fitted curve, though single readings scatter.
Note: nearly all actives have a fitted effect of over 60% in size.
Potency is the fitted concentration of half-maximal effect.

Consider `c1cc2c(cc1[C@H]1OC[C@H]3[C@H]1CO[C@H]3c1ccc3c(c1)OCO3)OCO2`, for which the max response in [1] was -11.7%; in [3], 6.13%. Also, the molecule was classed as inactive in experiment [2], in [4], in experiment [5] and in experiment [6]. Further, in experiment [7], the Potency result is “inactive”.
Regarding `C[C@@H]1CC[C@@]2(OC1)O[C@H]1C[C@H]3[C@@H]4CC=C5C[C@@H](O[C@@H]6O[C@H](CO)[C@@H](O[C@@H]7O[C@@H](C)[C@H](O)[C@@H](O)[C@@H]7O)[C@H](O)[C@@H]6O[C@@H]6O[C@@H](C)[C@H](O)[C@@H](O)[C@@H]6O)CC[C@]5(C)[C@@H]4CC[C@]3(C)[C@@H]1[C@H]2C`, the Potency in experiment [1] is 9.35 µM (active); in [8], 3.72 µM (active); in [3], 8.33 µM (active); in experiment [4] it was 13.2 µM (active).
Regarding `CC(=O)Nc1ccc(OC[C@](C)(O)C(=O)Nc2ccc([N+](=O)[O-])c(C(F)(F)F)c2)cc1`, the max response was -1.8% and -4.07% in experiment [1]; -8.66% and -10.1% in experiment [2]; -13.4% and 7.92% in [3]; 2.34% in [4]. Further, the molecule was classed as inactive in [4] and in experiment [6]. In experiment [7], the Potency result was “inactive”.
For `CC(=O)[O][Hg][c]1ccccc1`, the Potency is 5.01 µM (active) in experiment [9]; 3.55 µM (active) in experiment [10]; 6.31 µM (active) in [11]; 3.55 µM (active) in experiment [12]; 6.75 µM (active) in experiment [13]; 2 µM (active) in experiment [14]. Also, the Potency was 4.47 µM (active) in experiment [15]; 4.47 µM (active) in [16]; 7.08 µM (active) in experiment [17]; 4.47 µM (active) in [18]; 4.78 µM (active) in [19]; 4.22 µM (active) in experiment [1]. For the same molecule, the results for the Potency in experiment [8], in experiment [3] and in experiment [7] were 0.376 µM (active), 1.64 µM (active) and 1.06 µM (active), respectively.
With `CC(=O)OCC1=C(C(=O)O)N2C(=O)[C@@H](N)[C@@H]2SC1`, the Potency result in experiment [12], in experiment [13], in [14], in experiment [19] and in [7] was “inactive” throughout. Moreover, the outcome in experiment [1] and in experiment [20] was inactive. Further, the max response in experiment [2] was -5.82%; in experiment [3], 0.594%; in experiment [4] it was -7.48%.
For `CC(C)(C)NC[C@H](O)c1ccc(O)cc1Cl`, the max response is -2.25% in experiment [1], -9.08% in [8], 9.37% in [3] and -4.5% in experiment [4]. Besides, in experiment [7], the Potency entry was “inactive”.
`O=c1[nH]c2ccc(Cl)cc2c(N[C@@H]2CN3CCC2CC3)c1-c1nc2ccccc2[nH]1`: the Potency in experiment [1] is 2.35 µM (active) and 6.51 µM (active); in [2] it was 16.6 µM (active); in experiment [3], 3.72 µM (active); in [4], 83.3 nM (active) and 206 nM (active); in [7], 4.18 µM (active).
As to `O=S(=O)(CC1CS1)c1ccc(Oc2ccccc2)cc1` (stereo not drawn), the max response in experiment [1] is -6.75%; in experiment [2] it was 3.29%; in [3], 0.22%; in experiment [4], -6.16%. The Potency entry in experiment [7] is “inactive”.
